Test results taken from PubChem BioAssay AID1159580 (chemical genetic matrix, 2015).
“And” between values parts separate entries of the source, which are not always exact repeats. Equal values may be shown once. Out of some 5,500 compounds screened, about 2,000 (36%) were called active. Inconclusive results (about 18%) are left out. Rule as the data show it: active = normalized growth mostly below about 0.91 (no sharp cut-off); inconclusive = no clear call, values can overlap the other calls; inactive = mostly above about 0.92. The list shows a part of the results.

Assay: chemical genetic growth profiling, strain panel (AID 1159580);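 also: tested at 20 µM; growth read once vehicle control cultures reached saturation at 30 °C; 1 = growth at the plate median or of vehicle wells; lower values mean less growth of the strain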
Settings: S. cerevisiae deletion strains, growth OD

## COC(=O)COc1cc(Cl)c(Cl)cc1Cl
Locus YAL013W, strain DEP1, stronger effect = lower value
  normalized growth: 0.982 (inactive)
Locus YAL021C, strain ccr4, stronger effect = lower value
  normalized growth: 0.993 (inactive)
Locus YAL026C, strain drs2, stronger effect = lower value
  normalized growth: 0.996 (inactive)
Locus YAL030W, strain snc1, stronger effect = lower value
  normalized growth: 0.998 (inactive)
Locus YBL061C, strain skt5, stronger effect = lower value
  normalized growth: 0.989 (inactive)
Locus YBR009C, strain hhf1, stronger effect = lower value
  normalized growth: 0.989 (inactive)
Locus YBR021W, strain FUR4, stronger effect = lower value
  normalized growth: 0.98 (inactive)
Locus YBR023C, strain chs3, stronger effect = lower value
  normalized growth: 0.99 (inactive)
Locus YBR171W, strain sec66, stronger effect = lower value
  normalized growth: 1.01 (inactive)
Locus YBR229C, strain ROT2, stronger effect = lower value
  normalized growth: 0.981 (inactive)
Locus YBR231C, strain swc5, stronger effect = lower value
  normalized growth: 0.99 (inactive)
Locus YBR279W, strain paf1, stronger effect = lower value
  normalized growth: 1 (inactive)
Locus YCL011C, strain gbp2, stronger effect = lower value
  normalized growth: 0.99 (inactive)
Locus YCL016C, strain dcc1, stronger effect = lower value
  normalized growth: 1.01 (inactive)
Locus YCL029C, strain bik1, stronger effect = lower value
  normalized growth: 0.957 (inactive)
Locus YCL061C, strain MRC1, stronger effect = lower value
  normalized growth: 0.985 (inactive)
Locus YCL069W, strain vba3, stronger effect = lower value
  normalized growth: 0.986 (inactive)
Locus YCR088W, strain abp1, stronger effect = lower value
  normalized growth: 0.985 (inactive)
Locus YDL005C, strain med2, stronger effect = lower value
  normalized growth: 1.01 (inactive)
Locus YDL035C, strain GPR1, stronger effect = lower value
  normalized growth: 1.01 (inactive)
Locus YDL040C, strain nat1, stronger effect = lower value
  normalized growth: 0.996 (inactive)
Locus YDL074C, strain BRE1, stronger effect = lower value
  normalized growth: 0.943 (inactive)
Locus YDL101C, strain DUN1, stronger effect = lower value
  normalized growth: 0.977 (inactive)
Locus YDL134C, strain PPH21, stronger effect = lower value
  normalized growth: 0.978 (inactive)
Locus YDL185W, strain tfp1, stronger effect = lower value
  normalized growth: 0.992 (inactive)
Locus YDL192W, strain arf1, stronger effect = lower value
  normalized growth: 0.989 (inactive)
Locus YDR001C, strain nth1, stronger effect = lower value
  normalized growth: 0.988 (inactive)
Locus YDR069C, strain doa4, stronger effect = lower value
  normalized growth: 1.02 (inactive)
Locus YDR101C, strain arx1, stronger effect = lower value
  normalized growth: 0.954 (inactive)
Locus YDR137W, strain rgp1, stronger effect = lower value
  normalized growth: 0.839 (active)
Locus YDR150W, strain NUM1, stronger effect = lower value
  normalized growth: 0.976 (inactive)
Locus YDR159W, strain sac3, stronger effect = lower value
  normalized growth: 0.973 (inactive)
Locus YDR162C, strain NBP2, stronger effect = lower value
  normalized growth: 0.965 (inactive)
Locus YDR195W, strain ref2
  normalized growth: 1.02 (inactive)
Locus YDR297W, strain sur2, stronger effect = lower value
  normalized growth: 1.02 (inactive)
Locus YDR318W, strain mcm21, stronger effect = lower value
  normalized growth: 0.955 (inactive)
Locus YDR334W, strain swr1, stronger effect = lower value
  normalized growth: 1 (inactive)
Locus YDR335W, strain msn5, stronger effect = lower value
  normalized growth: 1.01 (inactive)
Locus YDR388W, stronger effect = lower value
  normalized growth: 0.974 (inactive)
Locus YDR392W, strain spt3, stronger effect = lower value
  normalized growth: 0.963 (inactive)
Locus YDR502C, strain sam2, stronger effect = lower value
  normalized growth: 0.969 (inactive)
Locus YEL003W, strain gim4, stronger effect = lower value
  normalized growth: 1.01 (inactive)
Locus YEL037C, strain rad23, stronger effect = lower value
  normalized growth: 0.997 (inactive)
Locus YEL061C, strain CIN8 (second series), stronger effect = lower value
  normalized growth: 0.993 (inactive)
Locus YEL061C, strain CIN8, stronger effect = lower value
  normalized growth: 0.98 (inactive)
Locus YER015W, strain faa2, stronger effect = lower value
  normalized growth: 0.998 (inactive)
Locus YER016W, strain bim1, stronger effect = lower value
  normalized growth: 0.999 (inactive)
Locus YER110C, stronger effect = lower value
  normalized growth: 0.954 (inactive)
Locus YER111C, strain swi4, stronger effect = lower value
  normalized growth: 0.997 (inactive)
Locus YER155C, strain BEM2 (second series), stronger effect = lower value
  normalized growth: 1.01 (inactive)
Locus YER155C, strain BEM2, stronger effect = lower value
  normalized growth: 0.983 (inactive)
Locus YER167W, strain BCK2, stronger effect = lower value
  normalized growth: 0.975 (inactive)
Locus YFR010W, strain ubp6, stronger effect = lower value
  normalized growth: 1.01 (inactive)
Locus YGL078C, strain dbp3, stronger effect = lower value
  normalized growth: 0.96 (inactive)
Locus YGL086W, strain mad1, stronger effect = lower value
  normalized growth: 0.976 (inactive)
Locus YGL167C, strain pmr1, stronger effect = lower value
  normalized growth: 0.997 (inactive)
Locus YGL173C, strain kem1, stronger effect = lower value
  normalized growth: 0.998 (inactive)
Locus YGL227W, strain vid30, stronger effect = lower value
  normalized growth: 0.979 (inactive)
Locus YGL240W, strain doc1, stronger effect = lower value
  normalized growth: 0.995 (inactive)
Locus YGL248W, strain PDE1, stronger effect = lower value
  normalized growth: 0.987 (inactive)
Locus YGL253W, strain hxk2, stronger effect = lower value
  normalized growth: 1.01 (inactive)
Locus YGR078C, strain PAC10, stronger effect = lower value
  normalized growth: 0.968 (inactive)
Locus YGR135W, strain pre9, stronger effect = lower value
  normalized growth: 0.971 (inactive)
Locus YGR229C, strain SMI1, stronger effect = lower value
  normalized growth: 0.942 (inactive)
Locus YGR252W, strain gcn5, stronger effect = lower value
  normalized growth: 1 (inactive)
Locus YHR013C, strain ard1, stronger effect = lower value
  normalized growth: 1.13 (inactive)
Locus YHR027C, strain rpn1, stronger effect = lower value
  normalized growth: 1.03 (inactive)
Locus YHR030C, strain SLT2, stronger effect = lower value
  normalized growth: 0.967 (inactive) and 0.86 (inactive)
Locus YHR079C, strain IRE1 (second series), stronger effect = lower value
  normalized growth: 0.953 (inactive)
Locus YHR079C, strain IRE1, stronger effect = lower value
  normalized growth: 0.884 (inactive)
Locus YHR094C, strain hxt1, stronger effect = lower value
  normalized growth: 0.964 (inactive)
Locus YHR129C, strain ARP1, stronger effect = lower value
  normalized growth: 0.976 (inactive)
Locus YHR142W, strain chs7, stronger effect = lower value
  normalized growth: 0.988 (inactive)
Locus YHR200W, strain rpn10, stronger effect = lower value
  normalized growth: 0.982 (inactive)
Locus YIL066C, strain RNR3, stronger effect = lower value
  normalized growth: 0.948 (inactive)
Locus YIL073C, strain SPO22, stronger effect = lower value
  normalized growth: 1.04 (inactive)
Locus YIL125W, strain kgd1, stronger effect = lower value
  normalized growth: 0.957 (inactive)
Locus YIR030C, strain dcg1, stronger effect = lower value
  normalized growth: 0.953 (inactive)
Locus YJL092W, strain hpr5, stronger effect = lower value
  normalized growth: 0.989 (inactive)
Locus YJL095W, strain BCK1 (second series), stronger effect = lower value
  normalized growth: 0.991 (inactive)
Locus YJL095W, strain BCK1, stronger effect = lower value
  normalized growth: 0.853 (inactive) and 0.874 (active)
Locus YJL115W, strain asf1, stronger effect = lower value
  normalized growth: 1.01 (inactive)
Locus YJL129C, strain trk1, stronger effect = lower value
  normalized growth: 0.971 (inactive)
Locus YJL134W, strain LCB3, stronger effect = lower value
  normalized growth: 0.974 (inactive)
Locus YJL154C, strain vps35, stronger effect = lower value
  normalized growth: 0.99 (inactive)
Locus YJL164C, strain tpk1, stronger effect = lower value
  normalized growth: 0.997 (inactive)
Locus YJL166W, strain qcr8, stronger effect = lower value
  normalized growth: 0.995 (inactive)
Locus YJL168C, strain set2, stronger effect = lower value
  normalized growth: 0.976 (inactive)
Locus YJL187C, strain SWE1 (second series), stronger effect = lower value
  normalized growth: 0.983 (inactive)
Locus YJL187C, strain SWE1, stronger effect = lower value
  normalized growth: 1 (inactive)
Locus YJR043C, strain POL32, stronger effect = lower value
  normalized growth: 0.942 (inactive)
Locus YJR066W, strain TOR1, stronger effect = lower value
  normalized growth: 0.842 (inactive)
